Reference: the supplement of paper PMC12632987

Biological target: T1, FBXL12, Q9NXK8
T1 chain: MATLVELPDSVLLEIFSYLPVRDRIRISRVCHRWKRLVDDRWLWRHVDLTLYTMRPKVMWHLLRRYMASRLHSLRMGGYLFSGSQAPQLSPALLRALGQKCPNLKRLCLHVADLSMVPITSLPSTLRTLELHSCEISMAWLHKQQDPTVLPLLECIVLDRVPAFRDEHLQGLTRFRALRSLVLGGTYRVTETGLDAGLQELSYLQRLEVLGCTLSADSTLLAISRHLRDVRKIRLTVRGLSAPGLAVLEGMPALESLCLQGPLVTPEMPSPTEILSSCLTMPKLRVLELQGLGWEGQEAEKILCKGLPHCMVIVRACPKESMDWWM
Assay: median log2 fold change of GCK-ALFA target abundance (FLAG IP / Myc IP barcode read proportion) (log2 ratio); each designed protein is fused to an ALFA-tag nanobody in HEK293 cells to bring the named protein to FLAG-tagged glucokinase (GCK); Myc marks an untargeted standard; higher = target protein stabilised (more abundant)
Settings: target protein: 3xFLAG-MCP-GCK-ALFA reporter; HEK293 landing pad (RPLP)
Method: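 LABEL-seq trans screen in HEK293 landing-pad cells. Each de novo designed 100-aa effector handle, binding the indicated effector (E3 ligase, DUB or autophagy protein), is fused to a constant NbALFA target handle and induced with 2 ug/mL doxycycline. A FLAG-MCP-GCK-ALFA target and a Myc-MCP standard reporter were transfected, and after 48 h circRNA barcodes were recovered by anti-FLAG and anti-Myc IP and sequenced. The value is the median across barcodes (at least 3 per design) of log2(FLAG/Myc read-proportion ratio), with the two transfection replicates pooled. Negative values mean degradation and positive values mean stabilisation of the target.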

Binder | median log2 fold change
FBXL12_hotspot_81_97 (protein) KELDIVLSQQVQPGDTVEQVRAGLQYQVDLVEAAKAAGVKIRSITVRFSIDTSAFSPEEIEAILAAVEEARARIEALAKEAGAKLIDESAAAIAAVRAAL | 0.149
FBXL12_hotspot_82_98 (protein) MISIIGLVNRPPETAVESLRNTAETMIAIVEGARAAGVEVERAVLVVRADPETRAVAEELRPRLEAAGIEVHLKETSEEALATKEAILEEIERRWEEEEE | 0.108
FBXL12_hotspot_82_99 (protein) SIAIIGLVNRPPETAVASLRNTADTIITLVEGAREAGVEVVRAVLVVHADPETRAEAERLRPRLEAAGVEVHLEATSAAADARAEAIRAAIEARFAAEDA | 0.0901
FBXL12_hotspot_95_100 (protein) RRVVVVVFRHLVTPESAETVRQGVARFKAIVEGLRAAGVEVVAVLVLSYEDEESRALAEELKAEAAPLLDYAHLAPTREAAEAAYAELKARALAEADRLE | -0.315
FBXL12_hotspot_95_101 (protein) MRRVIILVRQAVTAENIESAIQAIERAAAIARGLRAAGVEVKLIVVAHAPDEETRARIEAAVERHRDVIDEFVLEETEEAMEEKAEELLEEALEEIDEAE | -0.00895
FBXL12_hotspot_95_102 (protein) QRKVVVVYRHTVTPENLEQALAGLRRAKEIVEGLKAAGVEVYAVVAVSAETEEQRAQLEAEAEKVAKAADYALVEILLGATPEEVEERAEEMLEEVLKKI | 0.243
FBXL12_hotspot_9_103 (protein) MTVLVVGRATTPESVRTTVRTAVEIAEGLVAAGHEVVLILYAADPEVAEVLRRTVEEEFGERVAALRAAGARVVVAPDLEAGERAKREALEEIERREEEE | 0.0779
FBXL12_hotspot_9_104 (protein) KHIVIVASASTREAFLNSARTALEIAIGLAKAGHKVTVILHHTRPETAEEARAAVKKELAELIEEAKELGIEIRFAATEEELERLLEEALREADEEEERE | 0.00127
FBXL12_hotspot_9_105 (protein) KHIIVVASAATKEAFLNSSRTALEIAIGLAKAGHKVTVILSYDDPEKFEEWRAALEEELKELLEEAKELGIKIHYAPSPEEKERILEEVLEEHDEEEEEE | 0.136
FBXL12_hotspot_9_106 (protein) MTILVTAYFEEESTIETTLKYALEIALGLAKAGHKVKVLIGAANEELLKKAKEILETKLKEIVEELKKLGVEIILVDSKEEYEKKKEELLKEAEEEEKEA | -0.24
FBXL12_hotspot_109_7 (protein) MTVIVGGLATRPEHAERTARYVLTITRGLLAAGHRVRVVLAGTEESREILEAAAAELRALGAEVTLVVAETPEEARALYEERLAEAEEELDEEEEEEEEE | 0.117
FBXL12_hotspot_9_107 (protein) KTVLVTAYFEKEETVETTLKYAMEIALGLAEAGHKVRVLIGAKNEEILKKAKEILETKLKETVERLKELGVEIIFVSSEEEYEKKKKELLEEMEKEEEEA | 0.196
FBXL12_hotspot_9_108 (protein) MLRILVATVSSLETAGPTIETAAAIARGLVAAGHRVRVIFISANAETGEEMLALARERLGALAAEEGRVTVVLRLAENEEEAEEIKEELLEEALEEVDRA | -0.0498
FBXL12_hotspot_9_109 (protein) RTRVVVGVVTSPETADSTLAMLRAVTSGLSRHDDRVHVLIVVQDPANRDALLARAEAVAAELEAEHPNVRVRVVAAPDEEAAEAARAAFLAEVDAEEAAA | 0.0457
FBXL12_hotspot_9_110 (protein) SSILVIAHVTTRETADTTLATARAVTTGLAAHHDRVDVLIVVSDPEHADEMAALAEATAAELEAEHPNVRAEVVRAPDEAAGRAAIEAREAEFLAAAAEE | -0.0129
FBXL12_hotspot_9_111 (protein) SSILVVAHVTTAETADSTLETAEAVTRGLAEHHDEVKVLIVVTDPENADEMAAKAEAVAERLEAEHPNVTATVVRAPDEAAGRAAIEAAEAAFLAEADAA | 0.154
